Laboratory results as given in PubChem BioAssay (NCATS).
Results filed as inconclusive are left out. Entries that show only a call come without a potency. Activity calls are given as the source filed them. Calls follow the shape of the dose curve; as a rule, active = well fitted curve in the direction sought with a large enough effect; inconclusive = small, poorly fitted or top-dose-only effect, or another doubt; inactive = no such curve, though single readings can be large; an effect the other way counts as inactive or inconclusive. Numbered stars: 1 amine (or outer) side, 2 acyl side, 3 side chain; on linkers, the order of the positions; unused ones are H or OH. Bridge positions count the residues as written; N and C are the ends. Square brackets hold non-standard residues; d marks the D form. Peptide text beside a SMILES is read from it. I, II: the chains in the order shown. Actinocin(9to1) = Cc1c2oc3c(C)ccc(C(=O)[*:1])c3nc-2c(C(=O)[*:2])c(N)c1=O; NMeV = CN[C@H](C(=O)O)C(C)C; Sar = CNCC(=O)O

How the values were obtained:
[1] = Cell Viability - LYMP2-003 (AID 965);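 also: cells exposed to compounds for 24 h before reading; nearly all actives have a fitted effect of over 50% in size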
Method in brief: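 qHTS, human lymphoblastoid line, 2500 cells/well, complete medium. 24 h drug, 37 C. ATP-based luminescent readout; Hill-fit AC50.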

[2] = Cell Viability - LYMP2-005 (AID 967)
Method in brief: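 Luciferase-based ATP quantitation served as the viability measure in human lymphoblastoid LYMP2-005 cells exposed to test compounds for 24 h at 37 C in complete culture medium. Potency (AC50) was obtained by fitting concentration-response curves with the Hill equation.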

[3] = Cell Viability - LYMP2-009 (AID 968); also: nearly all actives have a fitted effect of over 55% in size
[4] = Cell Viability - LYMP2-011 (AID 969); also: nearly all actives have a fitted effect of over 60% in size
Method in brief: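 Cells seeded at 2500 per well rest 5 hr before compound addition, then incubate 24 hr at 37 C. CellTiter-Glo reagent is added for 30 min at room temperature before luminescence detection.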

[5] = Cell Viability - LYMP2-013 (AID 970); also: nearly all actives have a fitted effect of over 55% in size
Method in brief: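 In complete culture medium, human lymphoblastoid cells were dosed for 24 hr at 37 C, with tetraoctylammonium bromide (6.4pM to 92 uM) as positive control. Viability reflects luciferase-based ATP signal; AC50 derived from concentration-response curves.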

[6] = Cell Viability - LYMP2-015 (AID 971); also: nearly all actives have a fitted effect of over 55% in size
Method in brief: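 AC50 values reflect Hill-model fits of ATP-based luminescence (CellTiter-Glo) from a human lymphoblastoid line, 2500 cells/well, treated 24 hr at 37 C.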

[7] = Cell Viability - LYMP2-017 (AID 972); also: nearly all actives have a fitted effect of over 55% in size
Method in brief: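 In this qHTS format, lymphoblastoid cells in complete medium receive test compound for a day at 37 C before ATP content is quantified by luciferase luminescence. Reported AC50 figures come from standard Hill-equation curve fitting.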

[8] = Cell Viability - LYMP2-019 (AID 973); also: nearly all actives have a fitted effect of over 55% in size
Method in brief: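 AC50 values come from Hill-equation modelling of qHTS concentration-response curves, where viability is measured as luciferase-based ATP luminescence in the lymphoblastoid line after 24 hr compound exposure in complete culture medium.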

[9] = Cell Viability - LYMP2-021 (AID 974)
Method in brief: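 In qHTS format, compounds are tested against 2500 lymphoblastoid cells per well for 24 h; viable cell number is inferred from ATP-driven luciferase light, and Hill-equation fitting yields AC50 values.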

[10] = Cell Viability - LYMP2-023 (AID 975); also: nearly all actives have a fitted effect of over 55% in size
Method in brief: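 In this qHTS, ATP-based luciferase luminescence (CellTiter-Glo) is quantified in human lymphoblastoid cells after 24 hr compound treatment at 37 C; tetraoctylammonium bromide serves as positive control. Concentration-response curves are Hill-fitted to give AC50.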
Potency is read from the fitted curve at half-maximal effect.

SMILES	Potency [1]	Potency [2]	Potency [3]	Potency [4]	Potency [5]	Potency [6]	Potency [7]	Potency [8]	Potency [9]	Potency [10]
C=CCc1ccc(O)c(OC)c1	inactive	inactive	inactive	inactive	inactive	inactive	inactive	inactive	inactive	inactive
CCCCCCc1ccc(O)cc1O	inactive	inactive	inactive	inactive	inactive	inactive	inactive	inactive	inactive	inactive
CN(C)/N=N/c1nc[nH]c1C(N)=O	inactive	inactive	inactive	inactive	inactive	inactive	inactive	inactive	inactive	inactive
C=C(CC)C(=O)c1ccc(OCC(=O)O)c(Cl)c1Cl	50.1 µM (active)	–	50.1 µM (active)	50.1 µM (active)	50.1 µM (active)	50.1 µM (active)	50.1 µM (active)	39.8 µM (active)	39.8 µM (active)	–
Oc1ccc(O)cc1	39.8 µM (active)	39.8 µM (active)	50.1 µM (active)	39.8 µM (active)	–	50.1 µM (active)	39.8 µM (active)	–	50.1 µM (active)	inactive
CC(O)C(=O)O (stereo not given)	inactive	inactive	inactive	inactive	inactive	inactive	inactive	inactive	inactive	inactive
CC(=O)Oc1ccc(C(c2ccc(OC(C)=O)cc2)c2ccccn2)cc1	inactive	inactive	inactive	inactive	inactive	inactive	inactive	inactive	inactive	inactive
NC(=NCCCCCCN=C(N)/N=C(\N)Nc1ccc(Cl)cc1)/N=C(\N)Nc1ccc(Cl)cc1	–	–	50.1 µM (active)	39.8 µM (active)	39.8 µM (active)	39.8 µM (active)	39.8 µM (active)	–	39.8 µM (active)	50.1 µM (active)
CC(=O)O[C@]1(C(C)=O)CC[C@H]2[C@@H]3C[C@H](C)C4=CC(=O)CC[C@]4(C)[C@H]3CC[C@@]21C	–	–	39.8 µM (active)	39.8 µM (active)	31.6 µM (active)	39.8 µM (active)	31.6 µM (active)	–	39.8 µM (active)	–
Oc1c(Cl)cc(Cl)cc1Sc1cc(Cl)cc(Cl)c1O	–	inactive	50.1 µM (active)	–	50.1 µM (active)	–	–	–	39.8 µM (active)	–
COc1cccc2c1C(=O)c1c(O)c3c(c(O)c1C2=O)C[C@@](O)(C(=O)CO)C[C@@H]3O[C@H]1C[C@H](N)[C@H](O)[C@H](C)O1	0.501 µM (active)	0.398 µM (active)	0.251 µM (active)	0.251 µM (active)	1 µM (active)	0.158 µM (active)	0.631 µM (active)	0.631 µM (active)	0.398 µM (active)	0.398 µM (active)
O=c1ccc2ccccc2o1	inactive	inactive	inactive	inactive	inactive	inactive	inactive	inactive	inactive	inactive
COc1cccc2c1C(=O)c1c(O)c3c(c(O)c1C2=O)C[C@@](O)(C(C)=O)C[C@@H]3O[C@H]1C[C@H](N)[C@H](O)[C@H](C)O1	0.316 µM (active)	0.158 µM (active)	0.251 µM (active)	–	2 µM (active)	–	0.631 µM (active)	3.98 µM (active)	–	–
Cc1c2oc3c(C)ccc(C(=O)N[C@@H]4C(=O)N[C@H](C(C)C)C(=O)N5CCC[C@H]5C(=O)N(C)CC(=O)N(C)[C@@H](C(C)C)C(=O)O[C@@H]4C)c3nc-2c(C(=O)N[C@@H]2C(=O)N[C@H](C(C)C)C(=O)N3CCC[C@H]3C(=O)N(C)CC(=O)N(C)[C@@H](C(C)C)C(=O)O[C@@H]2C)c(N)c1=O (I: T[dV]P[Sar][NMeV] / II: T[dV]P[Sar][NMeV]; ester I:1-I:C, II:1-II:C; linker I:N-II:N via Actinocin(9to1))	–	–	–	–	–	–	0.01 µM (active)	–	0.0025 µM (active)	–
Nc1ccc(C(=O)O)cc1	inactive	inactive	inactive	inactive	inactive	inactive	inactive	inactive	inactive	inactive
CC/C(=C(/CC)c1ccc(O)cc1)c1ccc(O)cc1	inactive	inactive	inactive	inactive	inactive	inactive	inactive	inactive	inactive	inactive
CC(C)(C)CC(C)(C)c1ccc(OCCOCC[N+](C)(C)Cc2ccccc2)cc1	39.8 µM (active)	–	31.6 µM (active)	31.6 µM (active)	25.1 µM (active)	25.1 µM (active)	31.6 µM (active)	39.8 µM (active)	31.6 µM (active)	39.8 µM (active)
O=C(O)CCCCC(=O)O	inactive	inactive	inactive	inactive	inactive	inactive	inactive	inactive	inactive	inactive
C[C@]12CC[C@@H]3c4ccc(O)cc4CC[C@H]3[C@@H]1CC[C@@H]2O	inactive	inactive	inactive	inactive	inactive	inactive	inactive	inactive	inactive	inactive
COC1=CC(=O)C[C@@H](C)[C@]12Oc1c(Cl)c(OC)cc(OC)c1C2=O	inactive	inactive	inactive	inactive	inactive	inactive	inactive	inactive	inactive	inactive
O=C1OC(c2ccc(O)cc2)(c2ccc(O)cc2)c2ccccc21	inactive	inactive	inactive	inactive	inactive	inactive	inactive	inactive	inactive	inactive
